Key:
Format in all cases: functional
Plasmodium falciparum [1] = experiment: GSK_TCMDC: Inhibition of Plasmodium falciparum 3D7 in whole red blood cells, using parasite LDH activity as an index of growth. Test compounds present at 2uM
Plasmodium falciparum [2] = experiment: GSK_TCMDC: Inhibition of Plasmodium falciparum Dd2 in whole red blood cells, using parasite LDH activity as an index of growth. Test compounds present at 2uM
HepG2 = experiment: GSK_TCMDC: Percent inhibition of human HepG2 cell line. Test compounds present at 10uM.

Row | Compound | Inhibition (Plasmodium falciparum [1]) [%] | Inhibition (Plasmodium falciparum [2]) [%] | Inhibition (HepG2) [%]
1 | COc1cc2ncnc(Nc3ccc(OCc4ccccc4)c(C(F)(F)F)c3)c2cc1OC.Cl | 100 | 78 | 8
2 | COc1ccc(CCCCN2C(=O)C(c3ccccc3)(c3ccccc3)N=C2N)cc1.O=C(O)C(F)(F)F | 97 | 95 | 40
3 | Cl.O=C(CCCC(=O)Nc1ccc(C2=NCCN2)cc1)Nc1ccc(C2=NCCN2)cc1 | 91 | 81 | 3
4 | NC1CCN(c2cnn(Cc3cccc(NC(=O)Nc4ccc(-c5ccccc5)cc4)c3)c(=O)c2Cl)CC1.O=C(O)C(F)(F)F | 89 | 11 | 5
5 | COc1cccc(C(=O)NC(c2ccc(Cl)cc2Cl)c2cc(Cl)c3cccnc3c2O)c1 (configuration not stated) | 100 | 76 | 37
6 | COC(=O)c1cccc(NC(=O)NCCNc2ccnc(Nc3ccc(F)cc3)n2)c1 | 93 | 5 | 10
7 | O=C(O)C(F)(F)F.Oc1ccc(CCNc2nc(NCCCOc3ccccc3-c3cccnc3)nc(N3CCNCC3)n2)cc1 | 92 | 1 | 10
8 | COc1cc(C(=O)N2CCOC(CCN3CCC(Cc4ccc(F)cc4)CC3)(c3ccc(Cl)c(Cl)c3)C2)cc(OC)c1OC (configuration not stated) | 88 | 58 | 44
9 | Clc1ccccc1C=NN=c1cc[nH]c2ccccc12 | 100 | 50 | 25
10 | Cl.O=C(NC1CCC(CCN2Cc3cccc(F)c3C2)CC1)c1cccc(-c2cccnc2)c1 (configuration not stated) | 98 | 82 | 16
11 | O=C(/C=C/c1ccc(Cl)c(Cl)c1)NCCCCCN1CCCC(CNC(=O)Nc2ccc(C(F)(F)F)cc2)C1 (configuration not stated) | 100 | 7 | 27
12 | O=C(NCCN1CCN(S(=O)(=O)c2ccc(OC3CCNCC3)c(Br)c2)CC1)c1ccc(Cl)c(Cl)c1.O=C(O)C(F)(F)F | 89 | 0 | 1
13 | Cc1noc(C)c1C(=O)N1CCCC(c2[nH]c3c(C)cccc3c2-c2ccncc2)C1.Cl (configuration not stated) | 100 | 100 | 16
14 | Cc1cccc2nc(-c3ccc(-c4cccc(NC(=O)c5cncn5C)c4)cc3)[nH]c12 | 100 | 1 | 2
15 | CN(C)CCNC(=O)c1csc(Nc2ccc(Cl)c(Cl)c2)n1 | 100 | 100 | 4
16 | O=C(/C=C/c1ccc(Cl)c(Cl)c1)NCCCCCCN1CCN(C(=O)Nc2ccc(C(F)(F)F)cc2)CC1 | 100 | 44 | 42
17 | N#Cc1ccc(-c2ccc(C(=O)NCCCCN3CCC(c4cn(CCO)c5ccccc45)CC3)cc2)cc1 | 93 | 43 | 23

Row | Compound | Inhibition (Plasmodium falciparum [1]) [%] | Inhibition (Plasmodium falciparum [2]) [%] | Inhibition (HepG2) [%]
18 | O=C(NCC1CCN(Cc2ccc3c(c2)OCCO3)C1)c1cc(-c2ccccc2F)cs1.O=C(O)C(F)(F)F (configuration not stated) | 95 | 0 | 18
19 | Cl.N#Cc1cccc(NC(=O)Nc2ccc3c(c2)CCN(C2CCC2)CC3)c1 | 91 | 26 | 22
20 | CCOC(=O)C1=C(C)NC2=C(C(=O)CC(C)(C)C2)C1c1ccc(Cl)cc1 (configuration not stated) | 96 | 84 | 4
21 | CC(C)C[C@@H](/C=N/N1CCOC1=O)NC(=O)[C@H](CC(C)C)NC(=O)c1ccc(F)cc1 | 85 | 72 | 1
22 | O=C(Nc1ccc(Cl)cc1)Nc1cccc(-c2ccc(-c3nc4cc(F)ccc4[nH]3)cc2)c1 | 100 | 99 | 73
23 | CCCCCCn1c(Sc2ccc(C#N)c([N+](=O)[O-])c2)nnc1-c1ccc(N(C)C)cc1 | 92 | 25 | 0
24 | CC(C)(C)c1ccc(CN2CCCCC(NC(=O)c3cc(-c4cccc(F)c4)cs3)C2)cc1.O=C(O)C(F)(F)F (configuration not stated) | 98 | 84 | 8
25 | COc1cc(NC(=O)Nc2ccnc3ccccc23)cc(OC)c1.Cl | 98 | 34 | 11
26 | Cc1cc(C2CCN(CCCCNC(=O)c3ccc(NC(=O)c4ccc(Cl)cc4)cc3)CC2)c(C)cc1OCc1cccnc1 | 100 | 90 | 39
27 | Cc1nc(-c2nc(NCc3ccncc3)ncc2-c2ccsc2)sc1C | 91 | 83 | 8
28 | CCN(CC)CCN(Cc1ccc(-c2ccc(C(F)(F)F)cc2)cc1)C(=O)Cn1c(CCc2cccc(F)c2F)nc(=O)c2sccc21.O=C(O)C(O)C(O)C(=O)O | 96 | 70 | 70
29 | Cc1cc(CNCCCCCCCNCc2ccc(-c3ccccc3)cc2)ccc1O | 97 | 6 | 49
30 | OCCCCCCNc1ccnc2[nH]c3ccc(I)cc3c12 | 100 | 61 | 27
31 | COc1ccccc1/C=C/C(=O)NCCC1CCN(CCCCCNC(=O)/C=C/c2ccc(Cl)c(Cl)c2)CC1 | 94 | 0 | 34
32 | CCc1c[nH]c2c(N3CCCC3=O)cc(C(=O)N[C@@H](Cc3ccccc3)[C@H](O)CNC(C)(C)CCCC(C)C)cc12.O=CO | 96 | 97 | 22
33 | COC(=O)c1cccc(CNCc2cccc(-c3ccc(-c4nc5cccc(C)c5[nH]4)s3)c2)c1.O=C(O)C(F)(F)F | 100 | 65 | 0
34 | CCOc1ccc(C(=O)Nc2cc(Cl)ccc2O)cc1Cl | 83 | 84 | 11
